# Screens: PubChem BioAssay, National Center for Advancing Translational Sciences (NCATS)
# Sampled rows, rich in hits. Any-hit rate of the full collection: about 2.7%.
# GLP-1R inv ag: acts as inverse agonist at human GLP-1 receptor; P43220; HEK293 GLP-1R CRE-luciferase, luminescence, 24 h; GLP-1R form is constitutively active; Potency, µM (top dose mostly 38.3 µM), without a hit: at the highest dose activity change, negative = inhibition, most hits filed as inhibitors; 410,000 compounds, 1.6% hits; AID 624417; further: on the % scale 0 is the no-effect control and ±100 the full control effect; nearly all actives have a fitted effect of over 55% in size
#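 GLP-1R inverse agonism mode: basal reporter luminescence in engineered HEK293 cells measured after one day of compound exposure at 37 deg C, with a 12 min room-temperature detection step.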
# rTrxR1 inhibitor: rat TrxR1 inhibition. O89049. recombinant rTrxR1, NADPH fluorescence consumption, selenite substrate. Potency, µM (series often up to 114 µM), inactives show top-dose activity change, negative = inhibition, hits mostly inhibitors. 390,000 compounds, 1% hits. AID 588453; further: on the % scale 0 is the no-effect control and ±100 the full control effect; nearly all actives have a fitted effect of over 65% in size
#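 Rat TrxR1 (90 nM in the dispensed reagent) was pre-reduced with 400 uM NADPH for 5 min at room temperature, then incubated with compound for 15 min. After 400 uM selenite was added, NADPH fluorescence (Ex 340/Em 450 nm) was followed for 8 min.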
# TrxR1 substrate: substrates of rat thioredoxin reductase 1; 390,000 compounds, 0.01% hits; AID 588456; purified TrxR1 substrate turnover, NADPH consumption readout; O89049; Potency, µM (top dose mostly 114 µM), without a hit: at the highest dose activity change, negative = substrate turnover; further: on the % scale 0 is the no-effect control and ±100 the full control effect; nearly all actives have a fitted effect of over 50% in size
#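 Rat TrxR1, dispensed at 90 nM, was prereduced with 400 uM NADPH (final) for 5 min at ~22 deg C, then incubated with compound 15 min before 400 uM selenite. A first-read NADPH fluorescence drop versus no-compound background flagged substrates.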
# GLP1R ag: activates the human GLP-1 receptor; HEK293 GLP-1R CRE-luciferase, luminescence, 4-6 h; cells express a hypersensitive GLP-1R form; 380,000 compounds, 0.007% hits; Potency, µM (titrated, usually from 45.6 µM), for inactives: at the top dose activation, actives largely listed as activators; P43220; further: % of control where 0% means no effect
# IDH1 R132H inh: inhibitors of human mutant IDH1 R132H; O75874; IDH1-R132H enzyme, NADPH consumption, diaphorase/resazurin fluorescence; Potency, µM (doses to about 76.6 µM), without a hit: at the highest dose activity change, negative = inhibition, most hits filed as inhibitors; 390,000 compounds, 0.093% hits; AID 602179; further: on the % scale 0 is the no-effect control and ±100 the full control effect; nearly all actives have a fitted effect of over 65% in size
# Target sequence (O75874 whole entry R132H, stated change not applied): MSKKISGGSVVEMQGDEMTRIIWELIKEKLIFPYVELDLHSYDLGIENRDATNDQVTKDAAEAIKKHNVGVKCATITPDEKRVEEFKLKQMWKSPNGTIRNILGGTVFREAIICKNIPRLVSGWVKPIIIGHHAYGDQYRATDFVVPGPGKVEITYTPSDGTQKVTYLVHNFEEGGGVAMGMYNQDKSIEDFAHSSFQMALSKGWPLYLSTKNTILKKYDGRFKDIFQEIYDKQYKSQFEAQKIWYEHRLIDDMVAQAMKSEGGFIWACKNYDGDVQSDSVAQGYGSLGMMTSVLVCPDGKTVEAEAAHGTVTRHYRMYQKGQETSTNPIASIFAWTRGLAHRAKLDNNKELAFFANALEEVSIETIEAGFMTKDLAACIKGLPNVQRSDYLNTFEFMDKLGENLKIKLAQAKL
#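 IDH1-R132H (0.5 ug/mL) preincubated 30 min with compound, then NADPH (0.016 mM) and alpha-KG (2 mM) added; 80 min at RT, pH 7.5. Remaining NADPH coupled via diaphorase/resazurin to fluorescence (540/590 nm); concentration-response curves normalized to no-enzyme control.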
# GLP1R cytotox: cytotoxic in the GLP-1 receptor inverse agonist counter-screen | HEK293 cAMP-luciferase reporter cells, luminescence, 24 h | AID 624418 | Potency, µM (highest dose often 38.3 µM), inactives show top-dose activity change, negative = inhibition, actives largely listed as inhibitors | 410,000 compounds, 0.13% hits;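 further: loss of luciferase light is scored as toxicity; on the % scale 0 is the no-effect control and ±100 the full control effect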
#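 MLSMR compounds, 24 hr on cells at 37 deg C/5% CO2; luminescence after luciferase reagent (12 min RT). Inhibition counted as the undesired cytotoxic outcome.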
# * hit, by the source's call; ? = inconclusive; nt = not tested or not shown; [ ] = remark or other dose. The call rests on the fitted dose curve; in most records, active means well fitted curve in the direction sought with a large enough effect; inconclusive means small, poorly fitted or top-dose-only effect, or another doubt; inactive means no such curve, though single readings can be large; an effect the other way counts as inactive or inconclusive. Potency means the concentration at half of the fitted maximal effect.
SMILES,GLP-1R inv ag,rTrxR1 inhibitor,TrxR1 substrate,GLP1R ag,IDH1 R132H inh,GLP1R cytotox
Cc1ccc2nc(N(CCCN(C)C)C(=O)c3sc4ccccc4c3Cl)sc2c1,0%,50µM*,-7%,3%,2%,0%
Cc1ccc2ncc(C(=O)Nc3cccc(C(F)(F)F)c3)c(=O)n2c1,8%,35%,11%,nt,2%,-2%
CCOC(=O)c1c(SCCN2CCCCC2)n(-c2ccccc2)c(=S)n(-c2ccccc2)c1=O,1%,18µM*,-4%,0%,6%,8%
N#Cc1c2c(c(Nc3ccccc3)n3c1nc1ccccc13)CCC2,1%,6%,3%[2.29 µM],0%,-3%,42%
Cc1ccc(CNC(=O)c2ccc(Cn3c(=O)c4ccccc4n(CC(=O)Nc4ccc(C)cc4C)c3=O)cc2)cc1,4%,3%,0%,1%,10%,3%
Cc1nc(NC(=O)COC(=O)/C=C/c2ccco2)c(Cl)cc1Cl,0%,40µM*,4%,-7%,5%,-24%
Cc1cccc(Nc2c3c(nc4nncn24)CCC3)c1C,-2%,-16%,-2%,nt,-15%,10%
Cc1ccc(C(C)C)cc1-n1nnc(-c2cccc(Cc3ccc4ccccc4c3)c2)c1C(C)O (configuration not stated),3.5µM*,nt,nt,-1%,1%,0%
COc1cccc(-c2nn(C)c3sc(C(=O)NCc4ccc(OC)cc4OC)cc23)c1,?,45%,25%,nt,2%,-22%
COc1ccc(C(C)=O)cc1CN(C)C,10%,8.9µM*,3%,9%,-6%,-2%
COc1ccc(C2=CC(=O)OC3(CCCCC3)O2)cc1,-25%,-4%,-7%,21%,2%,0%
CC(=O)OC1CCC2(C)C(=CCC3C2CCC2(C)C(C(C)=O)CCC32)C1 (configuration not stated),nt,nt,nt,6%,nt,nt
COc1ccc(NC(=O)CN2C(=O)C(c3ccc(C)cc3)=NC23CCCCCC3)cc1Cl,11µM*,37%,9%,nt,nt,-7%
COc1ccc(CC(=O)N2CC3(C)CC2CC(C)(C)C3)cc1 (configuration not stated),11µM*,17%,-7%,1%,1%,-12%
Cc1ccc(C(c2sc3nc(-c4ccco4)nn3c2O)N2CCCCC2)cc1 (configuration not stated),-20%,10%[57.1 µM],2%[57.1 µM],nt,-2%,6%
Cc1ccc2ccccc2n1,nt,9%,9%,nt,nt,nt
Cc1cccc(N2CCN(C(=O)C3CCCCC3)CC2)c1C,10µM*,4%,-2%[57.1 µM],-1%,5%,6%
O=S(=O)(Nc1cccc(Cl)c1)c1ccc2[nH]c3c(c2c1)CCCCCC3,?,11%[57.1 µM],-4%[57.1 µM],nt,26%,19%
CN(C)c1nc(-c2ccccn2)nnc1-c1ccccc1,6%,8%[57.1 µM],7%[0.457 µM],-7%,-1%,?
CC(=O)Nc1ccc(S(=O)(=O)CCC(=O)O)cc1,6%,-15%,-4%,-1%,-1%,3%
O=C1C(=Cc2ccco2)CCCC1=Cc1ccco1,90%,45µM*,?,25%,-6%,-10%
COc1ccccc1NCC(=O)c1ccc(Cl)cc1,9%,14%[57.1 µM],5%[57.1 µM],1%,46µM*,11%
COc1ccc(NC(=S)Nc2ccc3snnc3c2)cc1,-7%,21%[57.1 µM],2%[57.1 µM],9%,14%,10%
CC1CCN(c2nc3ccc(C(=O)NC(C)C)cc3s2)CC1,5µM*,-3%,-1%,nt,-14%,6%
Cc1cc(C)c(S(C)(=O)=O)c(Oc2cccc(Cl)c2)n1,5%,9%,4%[57.1 µM],0%,3%,-3%
SMILES,GLP-1R inv ag,rTrxR1 inhibitor,TrxR1 substrate,GLP1R ag,IDH1 R132H inh,GLP1R cytotox
COc1cc(/C=C2\N=C(C)OC2=O)cc(Cl)c1OC(C)=O,2%,40µM*,-5%,-4%,-1%,-10%
O=C(CCNS(=O)(=O)c1ccc(Br)cc1)NCCc1ccc(Cl)cc1,10µM*,9%,-2%,5%,-1%,4%
COc1ccccc1CN1C2CCCC1CC(NC(=O)/C=C/c1ccccc1)C2 (configuration not stated),10µM*,24%[57.1 µM],9%,-1%,0%,?
O=C(N/N=C/c1ccc(O)cc1)c1cc(C23CC4CC(CC(C4)C2)C3)[nH]n1,1.4µM*,16%,-5%,15%,-2%,-32%
Cc1ccc(CNC(=O)C2c3ccccc3C(=O)N3CCc4ccccc4C23)o1 (configuration not stated),0%,1.8µM*,3%,-8%,0%,1%
Cc1cc(C)cc(NC(=O)c2ccc3c(O)c(S(=O)(=O)c4ccccc4)c(=O)[nH]c3c2)c1,13%,9%,-5%,nt,-20%,-2%
CC(C)(C)n1ncc2c(=O)n(Cc3cccc(Cl)c3Cl)cnc21,nt,3%,-6%,nt,nt,nt
Cc1cc(C)cc(OCC(=O)N(Cc2ccco2)Cc2ccccc2Cl)c1,?,-8%,-15%,nt,nt,8%
CC(C)n1ncc2c(C(=O)Nc3cccc(C#N)c3)cc(C3CC3)nc21,8.9µM*,-2%,-3%,-1%,4%,22%
c1ccc2c(c1)-c1cccc3cncc-2c13,3%,4%[57.1 µM],12%[57.1 µM],15%,18%,12%
O=C(NCC1CCCO1)C(c1cccs1)N(C(=O)c1ccc(-c2ccccc2)[nH]1)C1CCCC1 (configuration not stated),10µM*,13%[57.1 µM],-12%,-2%,-2%,-2%
Cc1cc(C)c(S(C)(=O)=O)c(Oc2ccc(C(C)(C)C)cc2)n1,11µM*,-14%,-12%,4%,7%,9%
C=C(C)CNC(=S)N1CCN(C(c2ccccc2)c2ccccc2)CC1,?,19%[57.1 µM],-7%[57.1 µM],10%,-7%,3%
COc1ccc(N=N/C(=C\O)C(=O)c2cccs2)cc1,?,3%[57.1 µM],-4%[57.1 µM],12%,2%,-20%
